Experiment [1] in a line: Viability qHTS for spleen associated tyrosine kinase inhibitor (SYKi) naive MV4-11 cells (AID 1963823). Also: nearly all actives have a fitted effect of over 40% in size. In outline:
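SYKi-naive MV4-11 AML cells, 500 per well, were exposed to library compounds for 72 hr at 37 C, 5% CO2. Viability was then read by CellTiter-Glo luminescence after 10 min at room temperature.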
Background: Quantitative high-throughput screening tests each substance at several concentrations.

Experiment [2] can be described thus: Viability qHTS for spleen associated tyrosine kinase inhibitor (SYKi) drug resistant MV4-11 cells (AID 1963824). Also: nearly all actives have a fitted effect of over 35% in size. An outline of the steps: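 CellTiter-Glo luminescence, read 10 min after reagent addition, reports viability after a 72 hr compound exposure. Cells are an MV4-11 line made resistant to SYK inhibition, seeded at 500 per well onto compound-containing plates.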

Experiment [3] can be described thus: Cellular viability qHTS for adrenocortical cancer (ACC) cell line SW-13 (AID 1963989). Also: nearly all actives have a fitted effect of over 65% in size.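 As to activity (max response): cells grown in serum-free medium with ITS supplement; % is scaled to controls: 0 for no effect and ±100 for the full control effect.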 The conditions noted are these: SW-13 ACC cells viability, CellTiter-Glo, 48 h; activity (max response): hits give low values. An outline of the steps:
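SW-13 cells in ITS-supplemented serum-free DMEM were plated overnight, then exposed for 48 h at 37C to compound titrations (up to 46 uM final). Viability was read by CellTiter-Glo luminescence; four-parameter logistic fits gave IC50 and efficacy.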

Experiment [4] in a line: Cellular viability qHTS for adrenocortical cancer (ACC) cell line NCI-H295R (AID 1963990). Also: nearly all actives have a fitted effect of over 60% in size. In outline: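 Luminescent ATP read-out (CellTiter-Glo, 20 min RT) after 48 h drug exposure of NCI-H295R cells; a titration up to 46 uM final. Data normalized to doxorubicin (100% inhibition) and DMSO (0%); 4-parameter fit gives IC50, max response.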

Values joined by “and” are separate entries in the source; they are usually repeats but may differ in a detail not shown here. Identical values can stand only once. Records with an inconclusive call do not appear. Values without a mark were called inactive. Active and inactive are the calls of the source. Calls follow the shape of the dose curve; as a rule, active = well fitted curve in the direction sought with a large enough effect; inconclusive = small, poorly fitted or top-dose-only effect, or another doubt; inactive = no such curve, though single readings can be large; an effect the other way counts as inactive or inconclusive.
Potency is read from the fitted curve at half-maximal effect.

For the compound `CCOC(=O)c1cc(=O)c2c(OCC(COc3cccc4oc(C(=O)OCC)cc(=O)c34)OC(=O)[C@@H](N)CCCCN)cccc2o1`, the Potency entry in experiment [1], in experiment [2] and in experiment [4] was “inactive” in each case. In addition, the activity (max response) in experiment [3] is 4.59%.

`O=C(O)/C=C(\CC(=O)O)C(=O)O`: the Potency result in experiment [1], in experiment [2] and in experiment [4] was “inactive” each time. Besides, the activity (max response) in experiment [3] was 7.17%.

With `C=CC(=O)Nc1cccc(Nc2nc(Nc3ccc(OCCOC)cc3)ncc2F)c1`, the Potency in experiment [1] was 468 nM (active); in experiment [2] it was 651 nM (active); in experiment [3], 15.8 µM (active); in experiment [4], 3.98 µM (active).

For `COc1cc(C(=S)N2CCOCC2)cc(OC)c1OC`, the Potency result in experiment [1], in experiment [2] and in experiment [4] was “inactive” each time. Also, in experiment [3], the activity (max response) is 1.86%.

For `COC(=O)[C@@H](N)Cc1ccc(O)c(O)c1`, the Potency entry in experiment [1], in experiment [2] and in experiment [4] was “inactive” each time. Also, in experiment [3], the activity (max response) was -15%.

For the compound `C[C@H]1CNC(=O)c2cnn3ccc(nc23)N[C@H](C)c2cc(F)ccc2O1`, the Potency is 525 nM (active) in experiment [1], 934 nM (active) in experiment [2], 8.91 µM (active) in experiment [3] and 8.91 µM (active) in experiment [4].

With `CNC(=O)[C@H](Cc1c[nH]c2ccccc12)NC(=O)[C@@H](CC(=O)NO)CC(C)C`, the Potency in experiment [1] is 9340 nM (active); in experiment [2], 10500 nM (active). For the same compound, the activity (max response) in experiment [3] was -15.7%. In addition, the Potency result in experiment [4] is “inactive”.

For the compound `CC1(C)CN(C(=O)c2ccc(-c3cccc4nc(NC(=O)C5CC5)nn34)cc2)C1`, the Potency was 6610 nM (active) in experiment [1] and 16400 nM (active) in experiment [2]. In experiment [3], the activity (max response) is 2.66%. Besides, the Potency entry in experiment [4] was “inactive”.

For `CC(C)(C)C(O)/C=C/c1ccc2c(c1)OCO2` (stereo unspecified), the Potency entry in experiment [1], in experiment [2] and in experiment [4] was “inactive” throughout. The activity (max response) in experiment [3] was -8.69%.

Take `O=C(CCCCCCC(=O)N/N=C/c1ccc(N(c2ccccc2)c2ccccc2)cc1)NO`: the Potency in experiment [1] was 4170 nM (active); in experiment [2], 4170 nM (active); in experiment [3] it was 28.2 µM (active); in experiment [4], 0.631 µM (active).

Turning to `COC1CCC(N2C(=O)CNc3ncc(-c4ccc(C(C)(C)O)nc4)nc32)CC1` (stereo unspecified), the Potency in experiment [1] was 5250 nM (active); in experiment [2], 4170 nM (active); in experiment [3], 15.8 µM (active); in experiment [4], 15.8 µM (active).

In the case of `CCCCNC(=O)NS(=O)(=O)c1ccc(C)cc1`, the Potency entry in experiment [1], in experiment [2] and in experiment [4] was “inactive” each time. Moreover, the activity (max response) in experiment [3] is 2.87%.

For `CC(=O)N(c1onc(C)c1C)S(=O)(=O)c1ccc(N)cc1`, the Potency entry in experiment [1], in experiment [2] and in experiment [4] was “inactive” in each case. Moreover, the activity (max response) in experiment [3] is 0.743%.

As for `CCCCCCCCCCCCCCCC[N+](C)(C)Cc1ccccc1`, the Potency in experiment [1] was 2370 nM (active); in experiment [2] it was 1880 nM (active); in experiment [3] it was 8.2 µM (active); in experiment [4] it was 8.2 µM (active).

In the case of `Cc1c(C)c2c(c(C)c1OC(=O)CCC(=O)OCCO)CC[C@@](C)(CCC[C@H](C)CCC[C@H](C)CCCC(C)C)O2`, the Potency result in experiment [1] and in experiment [2] was “inactive” throughout. The Potency in experiment [3] was 18.4 µM (active); in experiment [4] it was 13 µM (active).

For the compound `O=C(O)Cc1ccccc1Oc1ccc(Cl)cc1Cl`, the Potency entry in experiment [1], in experiment [2] and in experiment [4] was “inactive” each time. Moreover, the activity (max response) in experiment [3] is 4.63%.

For `CCN1C(=O)CNc2ncc(-c3ccc(-c4ncn[nH]4)nc3C)nc21`, the Potency was 417 nM (active) in experiment [1], 742 nM (active) in experiment [2], 8.91 µM (active) in experiment [3] and 10 µM (active) in experiment [4].

`O=C(O)c1ccccc1NCCc1ccccc1`: the Potency entry in experiment [1], in experiment [2] and in experiment [4] was “inactive” in each case. Moreover, the activity (max response) in experiment [3] was 9.86%.

`C/C=C(/C)C(=O)O[C@H]1C(C)=CC23C(=O)C(C=C(CO)[C@@H](O)[C@]12O)[C@H]1[C@@H](C[C@H]3C)C1(C)C` (stereo partly specified): the Potency was 16.6 nM (active) in experiment [1] and 8.3 nM (active) in experiment [2]. For the same compound, in experiment [3], the activity (max response) is -8.96%. Further, the Potency entry in experiment [4] is “inactive”.

`NS(=O)(=O)c1cc2c(cc1C(F)(F)F)NC(Cc1ccccc1)NS2(=O)=O` (stereo unspecified): the Potency entry in experiment [1], in experiment [2] and in experiment [4] was “inactive” in each case. The activity (max response) in experiment [3] was 1.49%.

As for `O=S1(=O)OC(c2ccc(O)cc2)(c2ccc(O)cc2)c2ccccc21`, the Potency result in experiment [1], in experiment [2] and in experiment [4] was “inactive” in each case. For the same compound, in experiment [3], the activity (max response) is -5.64%.

In the case of `O=C(NCc1ccc(S(=O)(=O)c2cccc(C(F)(F)F)c2)cc1)c1cnc2[nH]ncc2c1`, the Potency in experiment [1] is 11.8 nM (active); in experiment [2], 10.5 nM (active); in experiment [3], 0.0282 µM (active); in experiment [4], 0.0178 µM (active).

On to `Cn1c(=O)c2[nH]cnc2n(C)c1=O`, for which the Potency result in experiment [1], in experiment [2] and in experiment [4] was “inactive” each time. For the same compound, the activity (max response) in experiment [3] was -5.93% and 14.5%.

As to `CCCCc1ncc(/C=C(\Cc2cccs2)C(=O)O)n1Cc1ccc(C(=O)O)cc1`, the Potency entry in experiment [1], in experiment [2] and in experiment [4] was “inactive” each time. Further, in experiment [3], the activity (max response) is 6.21%.

For `O=C(NCCc1c[nH]c2ccccc12)c1cccnc1`, the Potency in experiment [1] is 1.9 nM (active). The Potency result in experiment [2] and in experiment [4] was “inactive” each time. In addition, the activity (max response) in experiment [3] was -4.89%.

As to `COc1ccc(S(=O)(=O)N(CCO)c2ccccc2CN(C)C/C=C/c2ccc(Cl)cc2)cc1`, the Potency in experiment [1] is 4680 nM (active); in experiment [2], 4680 nM (active); in experiment [3], 10 µM (active); in experiment [4], 12.6 µM (active).

Take `C[C@@H]1C(=O)OC2[C@H](O)[C@]34[C@H]5C[C@@H](C(C)(C)C)[C@]36[C@@H](OC(=O)[C@@H]6O)O[C@@]4(C(=O)O5)[C@]21O` (stereo partly specified): the Potency entry in experiment [1], in experiment [2] and in experiment [4] was “inactive” throughout. Moreover, the activity (max response) in experiment [3] was 5.05%.

Turning to `N=C1CCCN1Cc1[nH]c(=O)[nH]c(=O)c1Cl`, the Potency entry in experiment [1], in experiment [2] and in experiment [4] was “inactive” throughout. The activity (max response) in experiment [3] was -17.6%.

In the case of `CN=C(NC#N)NCCSCc1nc[nH]c1C`, the Potency result in experiment [1], in experiment [2] and in experiment [4] was “inactive” throughout. In addition, the activity (max response) in experiment [3] was -4.08%.

Regarding `CC(=O)c1ccc2c(c1)c1cc(C(C)=O)ccc1n2CCNC(C)C`, the Potency in experiment [1] was 372 nM (active); in experiment [2], 525 nM (active); in experiment [3] it was 1.58 µM (active); in experiment [4] it was 1.58 µM (active).

`Cc1oc(=O)oc1COC(=O)[C@@H]1N2C(=O)[C@@H](NC(=O)[C@H](N)c3ccccc3)[C@H]2SC1(C)C`: the Potency entry in experiment [1], in experiment [2] and in experiment [4] was “inactive” each time. Moreover, the activity (max response) in experiment [3] was 7.35%.

On to `C(=C\c1ccccc1)/CN1CCN(C(c2ccccc2)c2ccccc2)CC1`, for which the Potency entry in experiment [1], in experiment [2] and in experiment [4] was “inactive” throughout. Also, in experiment [3], the activity (max response) is -1.91%.

For the compound `[2H]C([2H])([2H])C(O)([C@@H](C)/C=C/[C@@H](C)[C@H]1CC[C@H]2/C(=C/C=C3C[C@@H](O)C[C@H](O)C3)CCC[C@]12C)C([2H])([2H])[2H]`, the Potency in experiment [1] was 10.5 nM (active); in experiment [2], 468 nM (active). Besides, in experiment [3], the activity (max response) was -26.6%. In experiment [4], the Potency result is “inactive”.

With `Cn1cc(-c2cc(Oc3cc(F)c(NC(=O)C4(C(=O)Nc5ccccc5)CC4)cc3F)ccn2)cn1`, the Potency is 103 nM (active) in experiment [1], 461 nM (active) in experiment [2], 25.1 µM (active) in experiment [3] and 28.2 µM (active) in experiment [4].

Turning to `O=C(Nc1nc2cccc(-c3ccc(CN4CCS(=O)(=O)CC4)cc3)n2n1)C1CC1`, the Potency in experiment [1] is 2.59 µM (active) and 5.25 µM (active); in experiment [2] it was 2.91 µM (active) and 7.42 µM (active); in experiment [3], 25.1 µM (active); in experiment [4] it was 28.2 µM (active).

In the case of `CCC1Nc2cc(Cl)c(S(N)(=O)=O)cc2S(=O)(=O)N1` (stereo unspecified), the Potency result in experiment [1], in experiment [2] and in experiment [4] was “inactive” throughout. In addition, the activity (max response) in experiment [3] is 2.08%.

As for `CCc1cc2c(cc1N1CCC(N3CCOCC3)CC1)C(C)(C)c1[nH]c3cc(C#N)ccc3c1C2=O`, the Potency in experiment [1] is 178 nM (active); in experiment [2] it was 632 nM (active). In addition, the activity (max response) in experiment [3] was -11.5%. Further, the Potency entry in experiment [4] is “inactive”.

For `Cc1c(NC(=O)c2cc(C(N)=O)nc3cc(F)ccc23)c(C(F)(F)F)nn1Cc1ccc(C(C)(C)C)cc1`, the Potency in experiment [1] was 20900 nM (active); in experiment [2], 16600 nM (active). Besides, the activity (max response) in experiment [3] was 8.86%. Further, in experiment [4], the Potency result was “inactive”.

As for `N#Cc1ccc(C2CCCc3cncn32)cc1` (stereo unspecified), the Potency entry in experiment [1], in experiment [2] and in experiment [4] was “inactive” each time. In experiment [3], the activity (max response) is -11.9%.

Source of the values: PubChem BioAssay (NCATS).
